Measurements published in PubChem BioAssay (NCATS).
Inconclusive results are not listed. A call without a number means that no potency is given here. Calls of active or inactive are those of the source. Calls follow the shape of the dose curve; as a rule, active = well fitted cell-killing curve with a large enough effect; inconclusive = small, poorly fitted or top-dose-only effect; inactive = flat fitted curve, though single readings scatter.
Potency is read from the fitted curve at half-maximal effect.

Test: Cell Viability - LYMP2-022 (AID 987); also: nearly all actives have a fitted effect of over 55% in size
Conditions: LYMP2-022 lymphoblastoid cell viability; series mostly up to 92.2 µM
Description: NIH Chemical Genomics Center [NCGC]
NIH Molecular Libraries Screening Centers Network [MLSCN]
National Institutes of Environmental Health Sciences [NIEHS]
National Toxicology Program [NTP]
We have developed a 1536-well cell-based assay for quantitative high throughput screening (qHTS) against a number of cell lines to determine in vitro cytotoxicity of small molecules. This particular assay uses a human lymphoblastoid cell line (LYMP2-022) purchased from Coriell Institute for Medical Research.
NCGC Assay Protocol Summary:
The CellTiter-Glo luminescent cell viability assay (Promega) is a homogeneous method to measure the number of viable cells in culture. The end point readout of this assay is based on quantitation of intracellular ATP, an indicator of metabolic activity, using the luciferase reaction. Luciferase catalyzes the oxidation of beetle Luciferin to oxyluciferin and light in the presence of ATP. The luminescent signal is proportional to amount of ATP present.
Using the CellTiter-Glo luminescent cell viability assay, the amount of cellular ATP was measured in the lymphoblastoid cell line with complete culture medium following compound treatment for 24 hours. The assay was performed in opaque white Kalypsys 1536-well plates. In the screen, tetraoctylammonium bromide was used as positive control. Library compounds were measured for their ability to cause acute toxicity in the cell line, as reflected by a decrease in intracellular ATP levels, in a concentration-dependent manner. […] AC50 values were determined from concentration-response data modeled with the standard Hill equation.
qHTS protocol for CellTiter Glo lymphoblastoid cellular assay
[Step] [Parameter] [Value] [Description]
1. Reagent; 5 uL; 2500 lymphoblastoid cells/well
2. Time; 5 hr; 37 C incubation
4. Controls; 23 nL; Tetraoctylammonium bromide 6.4pM to 92 uM
5. Time; 24 hr; 37 C incubation
6. Reagent; 5 uL; CellTiter Glo reagent
7. Time; 30 min; Room Temperature
8. Detection; Luminescence; Viewlux plate reader
Keywords: cell viability, cytotoxicity, lymphoblastoid cell line, luminescence, NTPHTS, NTPHTS_NCGC, NIEHS, DSSTox, MLSMR, MLSCN, NIH Roadmap, qHTS, NCGC
For `OCCBr`, the Potency was “inactive”.
For `Nc1c(Cl)cc([N+](=O)[O-])cc1Cl`, the Potency was “inactive”.
For `Nn1cnnc1`, the Potency was “inactive”.
For `N#C/C(N)=C(/N)C#N`, the Potency was “inactive”.
With `C[N+](=O)[O-]` the Potency was “inactive”.
With `CCCCOCC1CO1` (stereo not given) the Potency was “inactive”.
In the case of `O=[N+]([O-])c1c(Cl)c(Cl)c(Cl)c(Cl)c1Cl`, the Potency is reported as “inactive”.
With `CCCCCCCCCCCCCl` the Potency was “inactive”.
For `Clc1cccc(Cl)c1Cl`, the Potency was “inactive”.
In the case of `CN1CSC(=S)N(C)C1`, the Potency is reported as 10 µM (active).
In the case of `Clc1cccc(Cl)c1`, the Potency is reported as “inactive”.
In the case of `CCOP(=O)(OCC)OCC`, the Potency is reported as “inactive”.
For `ClC(Cl)Br`, the Potency was “inactive”.
In the case of `CCCCC#N`, the Potency is reported as “inactive”.
With `O=[N+]([O-])c1ccc(Cl)c(Cl)c1Cl` the Potency was “inactive”.
For `Cl/C=C/CCl`, the Potency was “inactive”.
In the case of `O=Cc1ccc2c(c1)OCO2`, the Potency is reported as “inactive”.
For `[N-]=[N+]=[N-]`, the Potency was “inactive”.
With `C=CC(=O)OC` the Potency was “inactive”.
With `CCC#N` the Potency was “inactive”.
With `ClCCOCCCl` the Potency was “inactive”.
For `CN(C)C(=O)Cl`, the Potency was “inactive”.
For `C=CCBr`, the Potency was “inactive”.
For `O=[N+]([O-])c1cc(Cl)c(Cl)c(Cl)c1`, the Potency was “inactive”.
In the case of `O=[N+]([O-])CCO`, the Potency is reported as “inactive”.
With `C1CC2OC2CC1C1CO1` (stereo not given) the Potency was “inactive”.
For `C=CC(=O)OCCN(C)C`, the Potency was “inactive”.
For `O=[N+]([O-])c1cccc(O)c1`, the Potency was “inactive”.
For `NC1CCC(CC2CCC(N)CC2)CC1` (stereo not given), the Potency was “inactive”.
With `CNC(=O)O/N=C/C(C)(C)S(C)=O` (stereo not given) the Potency was “inactive”.
For `CN(C)C(=O)Nc1cccc(C(F)(F)F)c1`, the Potency was “inactive”.
For `C/C=C/C=O`, the Potency was “inactive”.
With `COc1cc(-c2ccc(N)c(OC)c2)ccc1N` the Potency was “inactive”.
For `CN(C)c1ccc(N(C)C)cc1`, the Potency was 39.8 µM (active).
For `CN(C)C(=O)Nc1ccc(Cl)cc1`, the Potency was “inactive”.
For `Nc1c(Br)cc([N+](=O)[O-])cc1[N+](=O)[O-]`, the Potency was “inactive”.
In the case of `CC(Cl)CCl` (stereo not given), the Potency is reported as “inactive”.
In the case of `C=C(C)CCl`, the Potency is reported as “inactive”.
With `O=C(Cl)OCc1ccccc1` the Potency was “inactive”.
In the case of `CCNCC`, the Potency is reported as “inactive”.
